The source made the active and inactive calls. The rule behind the calls is not given here.
Assays:
[1] = tested on: Botulinum neurotoxin type F light chain protease (Clostridium botulinum); experiment: Clostridium botulinum type F light chain protease inhibitors, microsphere substrate cleavage, validation (AID 588459); conditions: multiplex microsphere protease substrate cleavage assay, flow cytometry; at 10 µM; stronger effect = higher value
[2] = molecular target: Botulinum neurotoxin type A (Clostridium botulinum) (UniProt P0DPI0); experiment: BoNT/A light chain protease inhibitors, biochemical, multiplex microsphere flow cytometry, validation set (AID 588460); conditions: at 10 µM, stronger effect = higher value
[3] = molecular target: Lethal factor (Bacillus anthracis) (UniProt P15917); experiment: Bacillus anthracis lethal factor inhibition, microsphere flow cytometry protease assay, validation at 10 µM (AID 588461); conditions: multiplex microsphere protease cleavage assay, stronger effect = higher value

Measured: inhibition

Cc1cccc(C(=O)c2cccc(C)c2)c1
inactive: [1] -4.8% | [2] -0.8% | [3] -11.4%

COc1ccc(C(=O)NCc2cccnc2)cc1
inactive: [1] -1.8% | [2] 0% | [3] -4.9%

CCOC(=O)COc1ccc2c(=O)c(-c3ccccc3)coc2c1
inactive: [1] -1.6% | [2] 1.3% | [3] 1%

CC(C)(C)c1ccc(/C=C/C(=O)N2CCCCC2)cc1
inactive: [1] -0.4% | [2] -1.5% | [3] 4.7%

CSCC[C@H](NC(=O)Nc1ccc(C)cc1C)C(=O)O
inactive: [1] -2.1% | [2] 1.4% | [3] 0.5%

O=c1[nH]c(=O)n([C@H]2C[C@H](O)[C@@H](CO)O2)cc1C(F)(F)F
inactive: [1] -1% | [2] 0% | [3] 3.3%

COC(=O)c1cc(OC)c(OC)cc1NC(=O)Nc1ccc(OC)cc1OC
inactive: [1] -4% | [2] -0.8% | [3] 5.9%

CCCN1C[C@H](CSC)C[C@@H]2c3cccc4[nH]cc(c34)C[C@H]21
inactive: [1] -8.5% | [2] -1.6% | [3] -33.7%

CCOc1cc(C)cc2oc(=O)cc(-c3ccccc3)c12
inactive: [1] -2.2% | [2] -0.6% | [3] -4.4%

CCS(=O)(=O)CCn1c([N+](=O)[O-])cnc1C
inactive: [1] 2.2% | [2] 0.7% | [3] 3.7%

Cc1ccc(OCCCCn2ccnc2C)c(C)c1
inactive: [1] -5.4% | [2] -1.6% | [3] -1.6%

COc1ccc(-c2cc(C(=O)N3CCOCC3)c3cc(C)ccc3n2)cc1
inactive: [1] -8.2% | [2] -2.6% | [3] 2.3%

CC(C)CC1c2[nH]c3ccccc3c2CCN1C(=O)CCC(=O)N(C)C (configuration not stated)
inactive: [1] 1.9% | [2] -0.3% | [3] 2.9%

CO[C@@H]1O[C@@H]2COC(c3ccccc3)O[C@@H]2[C@@H](OC)[C@@H]1O (some centres not stated)
inactive: [1] 1.6% | [2] -0.6% | [3] 2.5%

CCN(CC)CCNc1ccc(CO)c2sc3ccccc3c(=O)c12
inactive: [1] 0.5% | [2] -0.5% | [3] -7%

COc1ccc2nc(C)cc(Nc3ccccc3O)c2c1
inactive: [1] 1% | [2] 1% | [3] -1.4%

CC(NC(=O)c1ccc(OC2CCN(Cc3ccccn3)CC2)cc1)c1ccccc1 (configuration not stated)
inactive: [1] 2.8% | [2] 0.5% | [3] 3.4%

CCc1cc(=O)oc2cc3occ(-c4ccc(OC)c(F)c4)c3cc12
inactive: [1] 2.2% | [2] -0.9% | [3] -2.7%

CCOCc1cc(C)[nH]c(=O)c1C#N
inactive: [1] -0.2% | [2] 2.8% | [3] 2%

Cc1cc(C)c2c(CCl)cc(=O)oc2c1
inactive: [1] -4.3% | [2] -1.5% | [3] -3.4%

CC(OC(=O)c1cc(=O)[nH]c2ccccc12)C(=O)c1ccccc1 (configuration not stated)
inactive: [1] 2.3% | [2] -2.4% | [3] -6.9%

COc1ccc(C)cc1S(=O)(=O)Nc1ccc(F)cc1
inactive: [1] 1.1% | [2] -0.3% | [3] 0.5%

COc1ccc2cc(C3(C)NC(=O)NC3=O)ccc2c1 (configuration not stated)
inactive: [1] -0.4% | [2] -0.4% | [3] 0.8%

Nc1ccc(S(N)(=O)=O)cc1N
inactive: [1] 1.4% | [2] -2.7% | [3] -20%

CC(C)=CC/C=C1\CCC(C(=O)O)C(C(=O)O)C1 (configuration not stated)
inactive: [1] -1.1% | [2] -1.6% | [3] -3.4%

COc1ccc(CCN2CCC(Nc3nc4ccccc4n3Cc3ccc(F)cc3)CC2)cc1
inactive: [1] -1.8% | [2] 0.4% | [3] 1.2%

Cc1ccc2c(CN3CCN(Cc4ccc5c(c4)OCO5)CC3)cc(=O)oc2c1C
inactive: [1] -2.8% | [2] 0.6% | [3] -5.7%

C=CCC1(O)C(=O)N2C(=C1C(=O)N1CCOCC1)c1ccccc1CC2(C)C (configuration not stated)
inactive: [1] -1.7% | [2] -0.2% | [3] 5.7%

COC(=O)[C@H]1[C@H]2C[C@@H]3c4[nH]c5cc(OC)ccc5c4CCN3C[C@H]2C[C@@H](OC(=O)c2ccc(N)cc2)[C@@H]1OC
inactive: [1] -4.7% | [2] -2.3% | [3] -32.8%
